Source: PubChem BioAssay (NCATS)
Results filed as inconclusive are left out. Entries that show only a call come without a potency. Activity calls are given as the source filed them. The call rests on the fitted dose curve; in most records, active means well fitted curve in the direction sought with a large enough effect; inconclusive means small, poorly fitted or top-dose-only effect, or another doubt; inactive means no such curve, though single readings can be large; an effect the other way counts as inactive or inconclusive.

Key:
[1] = Primary qHTS for inhibitors of nuclear receptor binding SET domain protein 2 (NSD2) in an RCH-ACV wild type WT cells (2C) (AID 1645877); further: nearly all actives have a fitted effect of over 70% in size; further: potency means the concentration at half of the fitted maximal effect
[2] = target: Glutathione peroxidase 1 (Homo sapiens) (UniProt P07203); assay: Primary qHTS Assay for Inhibitors of Recombinant Selenoprotein Glutathione Peroxidase 1 (GPX1) (AID 1845191); further: nearly all actives have a fitted effect of over 65% in size
Method in brief: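 GPX1 10 nM, GR 100 nM, GSH 1 mM, NADPH 0.5 mM, CHP 0.5 mM (final). 30-min cpd preincubation, RT. Ex340/Em450 read t=0, t=15 min.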

[3] = target: Phospholipid hydroperoxide glutathione peroxidase GPX4 (Homo sapiens) (UniProt P36969); assay: Primary qHTS Assay for Inhibitors of Recombinant Selenoprotein Glutathione Peroxidase 4 (GPX4) (AID 1845192); further: nearly all actives have a fitted effect of over 65% in size; on activity change, negative = inhibition: series mostly up to about 50 µM
Method in brief: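 qHTS, GR-coupled: GPX4 200 nM + cpd 30 min RT → GSH 1 mM, NADPH 0.5 mM, GR 100 nM → CHP 0.5 mM start; fluor 340/450 at t0 and t15 min; no-enzyme wells as control.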

Chain of Phospholipid hydroperoxide glutathione peroxidase GPX4 (Homo sapiens) (P36969 whole entry, looked up): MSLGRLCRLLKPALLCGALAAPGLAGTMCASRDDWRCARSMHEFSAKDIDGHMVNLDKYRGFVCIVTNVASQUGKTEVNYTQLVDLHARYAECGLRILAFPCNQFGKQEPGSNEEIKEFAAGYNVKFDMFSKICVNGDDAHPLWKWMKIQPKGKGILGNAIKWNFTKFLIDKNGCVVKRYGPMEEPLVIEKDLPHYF
Chain of Glutathione peroxidase 1 (Homo sapiens) (P07203 whole entry, looked up): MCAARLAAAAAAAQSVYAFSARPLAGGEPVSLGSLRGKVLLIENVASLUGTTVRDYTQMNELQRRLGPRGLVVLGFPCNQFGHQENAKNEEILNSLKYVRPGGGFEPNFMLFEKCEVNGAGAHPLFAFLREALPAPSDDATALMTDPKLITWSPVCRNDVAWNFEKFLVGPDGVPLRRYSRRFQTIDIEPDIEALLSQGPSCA

Compound	Potency [1]	Potency [2]	Potency [3]	activity change, negative = cell killing [1]	outcome [2]	activity change, negative = inhibition [3]
CN1[C@H]2C[C@H](OC(=O)[C@H](CO)c3ccccc3)C[C@@H]1[C@@H](O)C2	inactive	inactive	inactive			
C=CC(C)(C)c1[nH]c2cccc3c2c1C[C@@H]1[C@@H]3[C@@H](OC(C)=O)[C@H](C)CN1C	inactive	inactive	inactive			
CCC(C)(C#N)O[C@@H]1O[C@H](CO)[C@@H](O)[C@H](O)[C@H]1O (some centres not stated)	inactive	inactive	inactive			
Oc1ccc2c3c1O[C@H]1[C@H](N(CCCl)CCCl)CC[C@@]4(O)[C@@H](C2)N(CC2CC2)CC[C@]314				-7.37% [at 9.23 µM] (inactive)	inactive [at 9.52 µM]	-3.35% [at 9.73 µM] (inactive)
COC1CC(OC2CCC3(C)C(CCC4C3CCC3(C)C(C5=CC(=O)OC5)C(OC(C)=O)CC43O)C2)OC(C)C1OC1OC(CO)C(O)C(O)C1O (configuration not stated)	1210 nM (active)	inactive	inactive			
C[C@@H]1C(=O)O[C@H]2[C@H](O)[C@@]34[C@@H]5OC(=O)[C@@]3(O[C@@H]3OC(=O)[C@@H](O)[C@@]34[C@H](C(C)(C)C)[C@H]5O)[C@@]12O	inactive	inactive	inactive			
Clc1ccc(N2C[C@H]3CC[C@@H](C2)N3)nn1	inactive	inactive	inactive			
CC(N)Cc1c[nH]c2ccccc12 (configuration not stated)	inactive	inactive	inactive			
CCN1C[C@]2(COC)[C@H](O)C[C@H](OC)[C@]34[C@@H]5C[C@]6(O)[C@H](OC(=O)c7ccccc7)[C@@H]5[C@@](O)([C@H]([C@H](OC)[C@H]23)[C@@H]14)[C@@H](O)[C@@H]6OC	inactive	inactive	inactive			
